tim10-1 inh – growth inhibitors of tim10-1 mutant yeast, primary screen, luminescence, uHTS; actives 2.2% (n = 330,000); AID 463190, 2010; S. cerevisiae tim10-1 ts strain growth, BacTiter-Glo, 24 h; inhibition, % at 20 µM;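 active = inhibition of at least 40%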;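 also: mutant grown at 25 °C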
TIM10 inh – growth inhibitors of isogenic TIM10 control yeast, primary screen, counter-screen for tim10-1 yeast inhibitor project, luminescence, uHTS; inhibition, % at 10 µM; actives 1.4% (n = 330,000); AID 463195, 2010; S. cerevisiae TIM10 strain growth, BacTiter-Glo luminescence, 24 h;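 active = inhibition of 40% or more at the single tested concentration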;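 also: wild-type TIM10 isogenic control strain grown at permissive 25 °C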
tim23-1 inh – growth inhibitors of tim23-1 mutant yeast, primary screen, luminescence, uHTS. S. cerevisiae tim23-1 growth, BacTiter-Glo luminescence, 24 h. inhibition, % at 20 µM. actives 1.3% (n = 330,000);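 active = growth inhibition of the mutant yeast at or above 50%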;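 also: temperature-sensitive mutant grown at 25 °C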
SKKanGAS inh – S. pyogenes SKKanGAS growth inhibitors in kanamycin, primary screen, streptokinase expression inhibitor project, SKKanGAS strain, BacTiter-Glo luminescence. 6 h. AID 1662, 2009. inhibition, % at 7.5 µM. actives 1.3% (n = 300,000);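 active = mean replicate score, as percent of positive control median, at least 50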;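 also: strain carries kanamycin resistance gene driven by streptokinase promoter and grows in 40 µg/ml kanamycin; loss of luminescence reflects streptokinase promoter inhibition or plain growth inhibition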
PfHsp90 set2 – growth inhibition of PfHsp90-expressing yeast, primary screen, antimalarial PfHsp90 inhibitor project, S. cerevisiae, BacTiter-Glo luminescence, single point, set 2; actives 0.32% (n = 310,000); AID 504621, 2011; BacTiter-Glo ATP, 48 h; yeast lacking PDR1 and PDR3 efflux regulators; inhibition, % at 9.4 µM;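 active = every replicate shows inhibition above about 80%, whatever the replicate mean, limit read from the data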
tim10-1 conf – growth inhibitors of tim10-1 mutant yeast, confirmation, single concentration, luminescence, S. cerevisiae. shares compounds with tim10-1 inh. S. cerevisiae tim10-1 ts strain growth, BacTiter-Glo, 24 h. inhibition, % at 20 µM. actives 56% (n = 7,400);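 active = inhibition of yeast growth at or above a set limit in either of two repeat tests at 20 µM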;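 also: tim10-1 mutant grown at permissive 25 °C to find synthetic lethal compounds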
A number is an active result; 0 = inactive; - = not tested or not shown. Rows were chosen to be rich in hits. Some 4.4% of all compounds tested hit in one or more screens of this group.

SMILES	tim10-1 inh	TIM10 inh	tim23-1 inh	SKKanGAS inh	PfHsp90 set2	tim10-1 conf
CCNC(=S)Nc1scc(-c2ccccc2)c1C(=O)OCC	41	0	0	0	0	0
O=[N+]([O-])c1cc(/C=N/NC(=S)Nc2ccccc2Cl)ccc1Cl	46	0	0	-	0	0
Cc1ccn2cc(-c3cccc(S(=O)(=O)N4CC(C)OC(C)C4)c3)nc2c1 (centres undefined)	41.5	0	0	0	0	0
Cn1ncc2c(Nc3ccc(O)cc3)nc(Cl)nc21	0	0	0	0	0	-
Cn1ncc2c(Nc3cccc(Cl)c3)nc(Nc3cccc(Cl)c3)nc21	54.0	0	0	100.0	107.6	45.3
O=C(CN1CCN(S(=O)(=O)c2ccccc2)CC1)Nc1ccc([N+](=O)[O-])cc1	47	0	0	0	0	32
O=C(NCCc1csc(-c2ccc(Cl)cc2)n1)c1ccco1	43	0	0	0	0	0
CC(/C=N/N1C(=O)CSC1=S)=C\c1ccccc1	0	0	0	0	0	-
Nc1cc2c(cc1C(=O)c1ccc(Cl)cc1)OCCO2	41	0	0	0	0	33
O=C(CSc1nc2[nH]ncc2c(=O)[nH]1)Nc1ccccc1F	0	0	0	0	0	-
Cc1ccccc1NC(=S)N(Cc1ccccn1)Cc1ccccc1Cl	45	0	0	0	0	34
COc1ccc(N/C(C)=C/C(=S)Nc2ccccc2)cc1	40.6	0	0	0	0	0
COC(=O)[C@]1(C)CCC[C@@]2(C)C3CC[C@@]4(C)C[C@]3(CCC21)CC(=O)N4 (some centres undefined)	0	0	0	-	-	-
O=C(O)c1ccc2c(c1)C(=O)N(CCc1ccccc1)C2=O	0	0	0	0	0	-
Nc1ccc(C(=O)N/N=C/c2cccc(Oc3ccccc3)c2)cc1	0	0	0	0	0	-
CCCC(c1nnnn1Cc1cccs1)N1CCN(c2ccc(OC)cc2)CC1 (centres undefined)	43	0	0	0	0	0
COc1cc(C(=O)NCc2nnc(SCC(=O)NC3CCCC3)o2)cc(OC)c1OC	0	0	0	0	0	-
COC(=O)CC1COc2ccccc2N1C(=O)c1ccc(Br)cc1 (centres undefined)	0	0	0	0	0	-
CCCC(=O)Nc1nnc(SCC(=O)NC2CC2)s1	0	0	0	0	0	-
CNc1ncnc2c1ncn2-c1ccccc1	-	-	-	-	0	-
Cc1ccccc1CC(=O)NC1CCN(Cc2ccccc2)CC1	0	0	0	0	0	-
Cc1ccc(NC(=O)c2cc(-c3ccccc3)nn2-c2ccccc2)cc1	44.6	0	0	0	0	31.5
O=S(=O)(NCc1ccc(F)cc1)c1ccc2c(c1)OCCO2	53.1	0	0	0	-	36.5
O=C(Nc1ccccc1Br)C1CC(=O)N(c2ccc3c4c(cccc24)CC3)C1 (centres undefined)	41	0	0	0	0	33
O=C1/C(=C/c2ccccc2F)SC(=S)N1CC(=O)N1CCCCC1c1cccnc1 (centres undefined)	45	0	0	0	0	0
SMILES	tim10-1 inh	TIM10 inh	tim23-1 inh	SKKanGAS inh	PfHsp90 set2	tim10-1 conf
c1ccc(Nc2nc(-c3cccnc3)cs2)nc1	0	0	0	0	0	-
C=CCSc1nc2c(c(C3CC=CCC3)c1C#N)CCC2 (centres undefined)	40.9	0	0	0	0	60.2
COc1ccccc1NC(=O)Cc1nnc(SCC(=O)Nc2nccs2)n1C	0	0	0	0	0	-
Cc1cc(C)c2c(-n3cccc3)c(C(=O)NNS(=O)(=O)c3ccc(Cl)cc3)sc2n1	43	0	0	0	0	32
O=C(NC(=S)NCc1ccccc1)c1ccccc1	0	0	0	0	0	-
CCc1ccc(-c2cc(C)no2)cc1S(=O)(=O)N1CCOc2ccc(C)cc21	0	0	0	0	0	-
COc1ccc(Nc2nnc(SCC3CCCO3)s2)cc1 (centres undefined)	46	0	0	0	0	0
O=C(N[C@@H](Cc1ccccc1)C(=O)NCc1ccc(F)cc1)C1CCNCC1	0	0	0	0	0	-
O=c1cc(N2CCCCC2)c(-c2ccccc2)nn1Cc1ccc(F)cc1	0	0	0	0	0	-
CC(C)C(=O)NNC(=O)CN1CCN(c2nc(-c3ccccc3)cs2)CC1	0	0	0	0	-	-
O=C(Nc1ccc(C(=O)Oc2ccccc2)c(O)c1)c1ccccc1	0	0	0	0	0	-
COc1ccc(N2CCN(C(c3ccccc3OC)c3nnnn3Cc3ccco3)CC2)cc1 (centres undefined)	40	0	0	0	0	0
N/C(=N\OC(=O)CCC1CCCC1)c1ccc([N+](=O)[O-])cc1	60.5	0	0	0	0	57.9
CCCC(=O)NC(c1ccco1)c1cc(Cl)c2cccnc2c1O (centres undefined)	50.2	0	0	71.2	104.7	0
CCn1c(/C=C/c2ccccc2)nc2ccccc21	0	0	0	0	0	-
CN(C)CCN(C(=O)/C=C/c1cccs1)c1nc2ccc(F)cc2s1	44	0	0	0	0	35
COC(=O)N/N=C/c1ccccc1OCc1ccccc1	0	0	0	0	0	-
Cc1cc(C(=O)N2CCN(c3ccc([N+](=O)[O-])cc3)CC2)co1	0	0	0	0	-	-
O=c1c2cc(F)ccc2[nH]c(=S)n1Cc1ccc(F)cc1	0	0	0	0	0	-
COc1ccc(CC(=O)Nc2ccc(F)c(F)c2F)cc1S(=O)(=O)N1CCOCC1	0	0	0	-	0	-
CCOC(=O)c1cccc(C2=CC(=O)CC(C)(C)C2)c1	0	0	0	-	0	-
COc1cccc(CN2CCN(S(=O)(=O)c3ccc(Br)cc3)CC2)c1	0	0	0	0	-	-
Oc1cc(Br)ccc1C=Nc1ccc(N2CCCCC2)cc1	42.1	0	0	0	0	0
O=S(=O)(c1cccc(-c2cn3cc(Cl)ccc3n2)c1)N1CCOCC1	42	0	0	0	0	32
CCC(C)NC(=O)c1ccc(NC(=O)CC2SC(N3CCCC3)=NC2=O)cc1 (centres undefined)	0	0	0	-	0	-
CC(C)(C)c1ccc(-c2csc(NNC3=NCCCCC3)n2)cc1	45	0	0	0	0	0
CC(=NNC(=O)c1ccncc1)c1cccc(Br)c1	-	-	-	-	0	-
